Inconclusive results are not listed. A number with no mark means an inactive call. Calls of active or inactive are those of the source. Calls follow the shape of the dose curve; as a rule, active = well fitted curve in the direction sought with a large enough effect in the repeat runs; inconclusive = weak or mixed curves; inactive = no such curve, though single readings can be large; an effect the other way counts as inactive or inconclusive.

The nature of experiment [1]: qHTS RealTime-Glo MT Cell Viability Assay in HEK293 cells - 16 hour (AID 1224872). Also: top concentration of the series differs between compounds; nearly all actives have a fitted effect of over 50% in size. In outline:
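Homogeneous bioluminescent viability format in HEK293 cells (600 cells/well). Following 5 h at 37 C/5% CO2, 23 nL compound was pintooled; the signal was measured repeatedly during 40 h incubation.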
On the technique in general: In qHTS, concentration-response curves come from the screen itself.

A short description of experiment [2]: qHTS RealTime-Glo MT Cell Viability Assay in HepG2 cells - 8 hour (AID 1224873). Also: nearly all actives have a fitted effect of over 55% in size. In outline:
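Real-time viability: cells seeded at 600 per well together with NanoLuc and cell-permeant prosubstrate, compounds added after 5 h incubation. Luminescence tracked at 0, 8, 16, 24, 32 and 40 h of exposure.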

The nature of experiment [3]: A CellTox Green Cytotoxicity Assay to monitor cytotoxicity in HEK293 cells - 24 hour (AID 1224875). Also: nearly all actives have a fitted effect of over 45% in size. Also: potency is read from the fitted curve at half-maximal effect. As to activity change: series mostly up to about 77 µM. In outline: (§1)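 Seeding of HEK293 cells together with cytotoxicity dye preceded a 5 h incubation at 37 C/5% CO2. Test compounds in DMSO were then added and fluorescence monitored across 40 h.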
The nature of experiment [4]: A CellTox Green Cytotoxicity Assay to monitor cytotoxicity in HepG2 cells - 16 hour (AID 1224876). Also: nearly all actives have a fitted effect of over 45% in size. Also: potency is read from the fitted curve at half-maximal effect. In outline:
(§2)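 Nonlytic assay: viable cells exclude the dye, so fluorescence scales with cell death. HepG2 at 600 cells/well, compounds added after 5 h, signal read across 40 h.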

A short description of experiment [5]: qHTS RealTime-Glo MT Cell Viability Assay in HepG2 cells - 32 hour (AID 1224877). Also: nearly all actives have a fitted effect of over 55% in size. Also: potency is read from the fitted curve at half-maximal effect. An outline of the steps: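 Cell number in HepG2 cultures estimated from NanoLuc luminescence generated by metabolic reduction of a prosubstrate by living cells. The homogeneous, nonlytic format allowed repeated reads at 0, 8, 16, 24, 32 and 40 h of compound exposure.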
Experiment [6] is described as follows: A CellTox Green Cytotoxicity Assay to monitor cytotoxicity in HepG2 cells - 24 hour (AID 1224878). Also: nearly all actives have a fitted effect of over 45% in size. Also: potency is read from the fitted curve at half-maximal effect. An outline of the steps: as §2
Experiment [7] can be described thus: A CellTox Green Cytotoxicity Assay to monitor cytotoxicity in HEK293 cells - 32 hour (AID 1224881). Also: nearly all actives have a fitted effect of over 40% in size. Also: potency is read from the fitted curve at half-maximal effect. In outline: as §1
Experiment [8] in a line: qHTS RealTime-Glo MT Cell Viability Assay in HEK293 cells - 0 hour (AID 1224880). Also: top concentration of the series differs between compounds; nearly all actives have a fitted effect of over 45% in size. In outline: (§3)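 Tox21 screen in HEK293 using RealTime-Glo MT chemistry, with cells and reagent co-dispensed. Luminescence proportional to viable cell number was captured at intervals during 40 h compound exposure at 37 C.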
Experiment [9] is described as follows: A CellTox Green Cytotoxicity Assay to monitor cytotoxicity in HepG2 cells - 40 hour (AID 1224879). Also: nearly all actives have a fitted effect of over 40% in size. Also: potency is read from the fitted curve at half-maximal effect. An outline of the steps:
as §2

Experiment [10] in a line: qHTS RealTime-Glo MT Cell Viability Assay in HEK293 cells - 40 hour (AID 1224874). Also: nearly all actives have a fitted effect of over 50% in size. The note with it: RealTime-Glo luminescence; max response: active compounds read low. An outline of the steps: as §3
% is scaled to controls: 0 for no effect and ±100 for the full control effect.

As for `COc1ccccc1OCC(O)COC(N)=O` (configuration not stated), the Potency entry in [1], in experiment [3], in [4], in experiment [5], in experiment [6] and in experiment [7] was “inactive” each time. For the same compound, the outcome in experiment [2] was inactive.

For `CCC(=O)Nc1ccc(O)cc1`, the Potency result in experiment [1], in experiment [3], in experiment [4], in experiment [5], in experiment [6] and in experiment [7] was “inactive” each time. Further, the call in [2] and in experiment [8] was inactive.

As to `CC(C)=CCCC(C)CCOC=O` (configuration not stated), the Potency result in [1], in experiment [3], in experiment [4], in experiment [5], in [6] and in experiment [9] was “inactive” throughout. Further, in [7], the Potency entry was “inactive”. The call in [2] and in [8] was inactive.

Turning to `Cn1cnc2c(F)c(Nc3ccc(Br)cc3Cl)c(C(=O)NOCCO)cc21`, the Potency result in experiment [1], in experiment [3] and in [7] was “inactive” in each case. The outcome in experiment [2] was inactive. For the same compound, the Potency in experiment [5] was 535 nM (active); in [6], 0.0301 µM (active).

On to `CN(C)CCOc1ccccc1Cc1ccccc1`, for which the Potency entry in experiment [1], in [3], in experiment [5] and in [7] was “inactive” throughout. The compound was classed as inactive in experiment [2] and in [8].

`COC(C)CCO` (configuration not stated): the Potency entry in [1], in [3], in experiment [4], in experiment [5], in experiment [6] and in [9] was “inactive” each time. The Potency entry in [7] is “inactive”. In addition, the outcome in experiment [2] was inactive.

For `CCN(CC)CCOc1ccc(Cc2ccccc2)cc1`, the Potency result in experiment [1], in [3], in [5] and in [7] was “inactive” throughout. In addition, the compound was called inactive in experiment [2]. Besides, the Potency in experiment [9] was 26.8 µM (active).

In the case of `Cc1cccc(C)c1NC(=O)CN1CCCCCC1`, the Potency result in experiment [1], in experiment [3], in experiment [4], in experiment [5], in [6] and in experiment [9] was “inactive” throughout. Also, the Potency entry in experiment [7] was “inactive”. The result in experiment [2] and in experiment [8] was inactive.

Turning to `CCOc1ccccc1N`, the Potency result in experiment [1], in experiment [3], in [5], in experiment [6], in experiment [9] and in [7] was “inactive” throughout. Moreover, the compound was called inactive in experiment [2] and in experiment [8].

Turning to `CN1CCN(c2c(F)cc3c(=O)c(C(=O)O)cn4c3c2SCC4)CC1`, the Potency result in experiment [1], in [3], in [4], in [5], in experiment [6] and in experiment [9] was “inactive” each time. Moreover, the Potency result in [7] was “inactive”. In addition, the compound was classed as inactive in experiment [2] and in experiment [8].

In the case of `CCCCc1ccc2nc(NC(=O)OC)[nH]c2c1`, the Potency result in [1], in experiment [3], in [4], in [5], in [6] and in experiment [7] was “inactive” each time. In addition, the result in experiment [2] and in [8] was inactive. In [9], the Potency was 0.338 µM (active).

Regarding `FC(F)(F)c1ccccc1`, the Potency result in [1], in experiment [3], in experiment [5], in experiment [6] and in [7] was “inactive” each time. The call in experiment [2] and in experiment [8] was inactive.

With `CCNCCO`, the Potency entry in [1], in experiment [3], in [4], in experiment [5], in experiment [6] and in experiment [9] was “inactive” in each case. For the same compound, in experiment [7], the Potency entry is “inactive”. In addition, the compound was classed as inactive in [2] and in [8].

On to `CC(C)S`, for which the Potency entry in experiment [1], in experiment [3], in experiment [5], in [6], in [9] and in experiment [7] was “inactive” each time. The compound was classed as inactive in experiment [2] and in experiment [8].

In the case of `O=C(O[C@@H](C(=O)O)[C@@H](OC(=O)c1ccccc1)C(=O)O)c1ccccc1`, the Potency result in [1], in experiment [3], in experiment [5], in [6], in experiment [9] and in experiment [7] was “inactive” throughout. Further, the outcome in [2] and in experiment [8] was inactive.

As to `C=CC(C)(O)CC/C=C(\C)CCC=C(C)C` (configuration not stated), the Potency result in experiment [1] and in [5] was “inactive” in each case. For the same compound, the compound was classed as inactive in experiment [2] and in [8]. For the same compound, the Potency was 54.9 µM (active) in [3]; 17.4 µM (active) in experiment [4]; 21.9 µM (active) in [6]; 21.9 µM (active) in [9]; 49 µM (active) in [7].

In the case of `CC(CNC1CCCCC1)OC(=O)c1ccccc1` (configuration not stated), the Potency entry in [1], in [3], in experiment [4], in experiment [5], in [6] and in [7] was “inactive” throughout. For the same compound, the compound was classed as inactive in experiment [2] and in experiment [8].

With `Cc1c(C(=O)NCCO)[n+](=O)c2ccccc2n1[O-]`, the Potency entry in experiment [1], in [3], in experiment [5], in experiment [6], in [9] and in [7] was “inactive” in each case. Moreover, the compound was called inactive in experiment [2] and in experiment [8].

`CCOC(=O)c1ccccc1O`: the Potency entry in experiment [1], in [3], in experiment [4], in experiment [5], in experiment [9] and in [7] was “inactive” each time. Also, the outcome in experiment [2] and in experiment [8] was inactive.

Turning to `C[C@]12CCC(=O)C=C1CC[C@@H]1[C@@H]2CC[C@@]2(C)[C@H]1CC[C@]2(O)C(=O)CO`, the Potency result in experiment [1], in experiment [3], in [4], in experiment [5], in experiment [9] and in experiment [7] was “inactive” each time. Besides, the outcome in experiment [2] and in experiment [8] was inactive.

With `O=C(O)CN(CCN(CC(=O)O)CC(=O)O)CCN(CC(=O)O)CC(=O)O`, the viability change, negative = cytotoxic in experiment [2] is -0.356% [at 15.8 µM]. Moreover, the activity change in experiment [3] is 15.9% [at 15.8 µM, active compounds read high]. Also, the cytotoxicity increase in experiment [4] is 29.9% [at 15.8 µM]; in [9], 29.3% [at 15.8 µM]; in experiment [7], 18.1% [at 15.8 µM]. Moreover, the activity change, negative = cytotoxic in [5] was 0.371% [at 15.8 µM]. Besides, the cytotoxicity in experiment [6] is 28.9% [at 15.8 µM]. Also, the activity change, negative = cytotoxicity in [8] was 6.1% [at 15.8 µM].

As to `CC1(O)CSC(C)(O)CS1` (configuration not stated), the compound was called inactive in [2] and in experiment [8]. Also, the max response in [10] is 5.86%. The Potency entry in [3], in [4], in experiment [5], in [9] and in [7] was “inactive” throughout.

Regarding `CC1(C)C(=O)N(Cl)C(=O)N1Br`, the compound was classed as inactive in experiment [2] and in [8]. Moreover, the max response in experiment [10] is 17%. The Potency result in experiment [3], in experiment [4], in experiment [5], in experiment [6], in experiment [9] and in experiment [7] was “inactive” in each case.

On to `CCOc1ccc(NS(=O)(=O)c2ccc(N)cc2)nn1`, for which the compound was classed as inactive in experiment [2] and in experiment [8]. Also, the Potency result in experiment [5], in experiment [9] and in [7] was “inactive” throughout.

As for `O=Cc1ccc(O)c(O)c1O`, the Potency result in experiment [1], in experiment [3], in experiment [4], in experiment [5] and in [7] was “inactive” throughout. The max response in [10] was 1.24%. Further, the call in experiment [8] was inactive.

Regarding `CC(C)NC[C@@H](O)COc1cccc2ccccc12`, the Potency entry in experiment [1], in experiment [5], in experiment [6], in experiment [9] and in [7] was “inactive” in each case. The compound was classed as inactive in [2] and in experiment [8].

These data come from PubChem BioAssay (Tox21).
